The list is not random: actives were taken first. Their share in the collection is about 8.3%.
Gal4-VP16 FLuc – inhibits Gal4-VP16 luciferase reporter, ROR gamma counter-screen; Drosophila S2 Gal4-VP16 UAS-luciferase, luminescence, 20 h; Potency, µM (highest dose often 53.6 µM), for the others: top-dose activity, negative = inhibition, usual class: inhibitors; 310,000 compounds, 3.5% hits;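 also: Gal4-VP16 expression switched on by copper sulfate through the metallothionein promoter; potency is read from the fitted curve at half-maximal effect; % is scaled to controls: 0 for no effect and ±100 for the full control effect; nearly all actives have a fitted effect of over 50% in size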
RORg inh – ROR gamma (mouse) transcription inhibition | 310,000 compounds, 5.4% hits | Drosophila S2 Gal4-RORgamma UAS-luciferase reporter, 20 h | P51450 | Potency, µM (highest dose often 53.6 µM), for inactives: top-dose activity change, negative = inhibition, most hits filed as inhibitors; also: potency is read from the fitted curve at half-maximal effect; % is scaled to controls: 0 for no effect and ±100 for the full control effect; nearly all actives have a fitted effect of over 60% in size
Target sequence (P51450 whole entry, looked up, the tested form may be a part): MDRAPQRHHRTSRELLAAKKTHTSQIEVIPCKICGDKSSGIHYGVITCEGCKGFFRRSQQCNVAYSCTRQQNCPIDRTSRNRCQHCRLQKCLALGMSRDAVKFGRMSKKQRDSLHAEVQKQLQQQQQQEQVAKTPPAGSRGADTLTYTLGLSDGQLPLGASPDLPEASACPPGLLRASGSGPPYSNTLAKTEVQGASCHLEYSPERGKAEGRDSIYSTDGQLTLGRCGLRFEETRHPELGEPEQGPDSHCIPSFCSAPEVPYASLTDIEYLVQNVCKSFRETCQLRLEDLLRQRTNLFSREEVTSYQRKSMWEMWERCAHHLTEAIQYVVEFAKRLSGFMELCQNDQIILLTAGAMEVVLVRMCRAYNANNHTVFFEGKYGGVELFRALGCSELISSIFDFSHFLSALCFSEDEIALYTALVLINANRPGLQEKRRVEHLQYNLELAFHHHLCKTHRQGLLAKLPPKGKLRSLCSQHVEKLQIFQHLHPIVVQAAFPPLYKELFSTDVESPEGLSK
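Luminescence from a UAS-regulated Photinus luciferase reporter in stably transfected Drosophila Schneider cells is measured; decreased signal marks ROR gamma inhibition. Fusion expression is induced by 700 uM copper sulfate for 20 hr.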
MCF10A rerep – DNA re-replication induction in MCF 10a cells; MCF 10A DNA re-replication, Hoechst nuclear intensity, 48 h; Potency, µM (titrated, usually from 46.1 µM), inactives show top-dose activity, positive = re-replication, usual class: activators; 350,000 compounds, 2.9% hits; AID 624296; also: potency is read from the fitted curve at half-maximal effect; % of control where 0% means no effect; nearly all actives have a fitted effect of over 50% in size
Giardia kill – kills Giardia lamblia. Giardia lamblia trophozoite viability. activity change, % at 7.66 µM, hits read low. 340,000 compounds, 0.15% hits. AID 540267; in the data active = activity change below about -80%; inconclusive = between about -30% and that limit;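 also: parasites exposed to compound for two days anaerobically before the ATP read; % is scaled to controls: 0 for no effect and ±100 for the full control effect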
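Trophozoite viability was measured as ATP-dependent luminescence, read 15-30 min after reagent addition. Before that, parasites at 100 cells/well were exposed to compounds for 48 h, anaerobically, at 37 deg C.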
BCR signal inh – inhibitors of chronic active B-cell receptor signaling | ABC-DLBCL IkBa-CBG/CBR reporter, luminescence ratio, 4 h | Potency, µM (series often up to 46.1 µM), for the others: at the highest dose activity change, negative = inhibition, usual class: inhibitors | 340,000 compounds, 0.05% hits | AID 493014; active = well fitted inhibition curve with a large enough effect in the signal ratio, with a control signal flat, not every such curve was filed as active; inconclusive = small, poorly fitted or top-dose-only effect, or effect the other way, or a change in a side signal; the % refers to the signal ratio;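 also: potency is read from the fitted curve at half-maximal effect; plate controls were basal doxycycline-induced cells for no effect and cells given 10 µM MG132 for full effect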
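Doxycycline induced both beetle luciferases in TMD8 lymphoma cells; IKK-driven degradation limits the IkappaBalpha-fused green signal, while red luminescence normalises for cell number and nonspecific effects. Compounds tested up to 46 uM, 4 hrs.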
SW480 rerep – DNA re-replication induction in SW480 cells | Potency, µM (top dose mostly 46.1 µM), for the others: at the top dose re-replication activation, most hits filed as activators | SW480 DNA re-replication, Hoechst DNA content imaging, 48 h | 340,000 compounds, 1.8% hits | AID 624297; also: potency is read from the fitted curve at half-maximal effect; % of control where 0% means no effect; nearly all actives have a fitted effect of over 55% in size
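Image-based read-out: total Hoechst fluorescence of nuclei (405 nm excitation, 500-530 nm emission), with hits raising the fraction of high-intensity nuclei. SW480 colon cells incubated 48 hr with compounds at 37 C.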
Active calls of the source: *. Unless noted, calls follow the shape of the dose curve; as a rule, active = well fitted curve in the direction sought with a large enough effect; inconclusive = small, poorly fitted or top-dose-only effect, or another doubt; inactive = no such curve, though single readings can be large; an effect the other way counts as inactive or inconclusive.

Screening Cc1onc(-c2ccccc2)c1C(=O)NCC(=O)Nc1cc(Cl)ccc1Cl returned MCF10A rerep 2.3%, Giardia kill -2.3, BCR signal inh 2.9% and SW480 rerep -4.6%.
Screening Cc1[nH]c2ccc(-c3n[nH]c(=S)n3-c3ccc(Br)cc3)cc2c1C returned Gal4-VP16 FLuc -7.5%, RORg inh 7.94µM*, MCF10A rerep 4.7%, Giardia kill -0.6, BCR signal inh -0.7% and SW480 rerep -4.0%.
COc1cccc(-c2nc(CS(=O)CC(=O)NCc3ccccc3)c(C)o2)c1 (configuration not stated) was read as Gal4-VP16 FLuc 4.3%, RORg inh -5.1%, MCF10A rerep 6.2%, Giardia kill inconclusive, BCR signal inh -10.4% and SW480 rerep 0.1%.
For CC(C)(C)OC(=O)N1CCC(NC(=O)c2nc[nH]c2C(=O)NCc2ccccc2)CC1 the results were MCF10A rerep 25.3%, Giardia kill -22.5, BCR signal inh 9.1% and SW480 rerep 4.6%.
For c1ccc(-c2ccc(C3=Nn4c(nnc4-c4cc(-c5ccccc5)n[nH]4)SC3)cc2)cc1 the results were Gal4-VP16 FLuc -11.4%, RORg inh inconclusive, MCF10A rerep 14.6µM*, Giardia kill 0.1, BCR signal inh inconclusive and SW480 rerep inconclusive.
O=C(N/N=C/c1ccc[nH]1)c1ccc(COc2cccc3cccnc23)cc1 was read as Gal4-VP16 FLuc 14.1µM*, RORg inh 12.6µM*, MCF10A rerep inconclusive, Giardia kill 23.0, BCR signal inh -1.9% and SW480 rerep 26.6%.
Screening Cc1ccc(NC(=O)c2ccc([N+](=O)[O-])cc2Cl)nc1 returned Gal4-VP16 FLuc inconclusive, RORg inh -17.2%, MCF10A rerep inconclusive, Giardia kill inconclusive, BCR signal inh -0.9% and SW480 rerep -5.0%.
Screening COc1ccc2nc(C)cc(SCC(=O)N/N=C/c3c(OC)ccc4ccccc34)c2c1 returned Gal4-VP16 FLuc inconclusive, RORg inh inconclusive, MCF10A rerep -8.3%, Giardia kill 2.1, BCR signal inh 1.8% and SW480 rerep -6.1%.
Screening CC1CN(CCOc2ccc(Cl)cc2Cl)CC(C)O1 (configuration not stated) returned Gal4-VP16 FLuc 1.9%, RORg inh -9.7%, MCF10A rerep 5.4%, Giardia kill -0.3, BCR signal inh 0.3% and SW480 rerep -1.2%.
C=CCOc1ccc(C2C(C#N)=C(N)N(Nc3ccccc3)C3=C2C(=O)CCC3)cc1OC (configuration not stated) was read as Gal4-VP16 FLuc -0.8%, RORg inh inconclusive, MCF10A rerep 23.1µM*, Giardia kill 4.6, BCR signal inh inconclusive and SW480 rerep inconclusive.
For Cc1nonc1NC(=O)CSc1nc(C2CCCCC2)nc2ccccc12 the results were Gal4-VP16 FLuc inconclusive, RORg inh inconclusive, MCF10A rerep inconclusive, Giardia kill 5.1, BCR signal inh inconclusive and SW480 rerep 8.2µM*.
For Cc1nn(C)cc1S(=O)(=O)N1CCN(Cc2ccc(F)cc2Cl)CC1 the results were Gal4-VP16 FLuc -13.8%, RORg inh -6.2%, MCF10A rerep -4.8%, Giardia kill inconclusive, BCR signal inh 0.5% and SW480 rerep -1.8%.
`O=C(c1ccco1)N1N=C(c2ccc(Cl)cc2)CC1(O)C(F)(F)F` (configuration not stated) gave Gal4-VP16 FLuc 5.62µM*, RORg inh inconclusive, MCF10A rerep 11.5%, Giardia kill inconclusive, BCR signal inh 1.0% and SW480 rerep -15.8%.
For Cn1cc(C(=O)c2ccc(Cl)cc2Cl)cc1C(=O)N/N=C(\N)COc1ccccc1 the results were Gal4-VP16 FLuc 1.58µM*, RORg inh 0.708µM*, MCF10A rerep inconclusive, Giardia kill 5.0, BCR signal inh 8.0% and SW480 rerep inconclusive.

Screening results deposited in PubChem BioAssay by National Center for Advancing Translational Sciences (NCATS).
